Experimental data published in the supplement of paper PMC12669032.

test system: Bacteroides thetaiotaomicron; experiment: growth AUC relative to DMSO control (median of replicates) (fraction); higher = more growth (less inhibition), active = hit call of the paper; conditions: 20 µM; 24 h;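 active = AUC reduced over 20% with Padj below 0.05 in at least 2 of 3 replicates; inactive = otherwise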
Procedure, shortened: (§1)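 Three biological replicates, each grown on a separate day, were combined as a median for every value. In each, a gut bacterial monoculture in mGAM started at OD600 0.05 and grew anaerobically at 37 °C with 20 µM compound (1% DMSO), with OD600 read hourly over 24 h. Area under the growth curve was normalised against the plate median of solvent-only wells, or against row and column medians on the industrial chemical plate, after the minimum OD was set to 0.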

Growth AUC, inactive:
S=C([S-])NCCNC(=S)[S-].[Mn+2] 1.03, COc1ccc(Cl)c(Cl)c1Cl 0.991, CCCCOC(=O)C(C)Oc1ccc(Oc2ccc(C(F)(F)F)cn2)cc1 (stereo not drawn) 0.959, CCCCOCN(C(=O)CS(=O)(=O)[O-])c1c(CC)cccc1CC.[Na+] 0.934, CC(C)OC(=O)N[C@H](C(=O)N[C@H](C)c1nc2ccc(F)cc2s1)C(C)C 1.01, COc1ccc(Oc2ccc(NC(=O)N(C)C)cc2)cc1 0.982, CCCCOCCOC(=O)COc1nc(Cl)c(Cl)cc1Cl 0.963, CCSC(=O)N(CC(C)C)CC(C)C 1.01, C#CC(C)N(C)C(=O)Nc1ccc(Cl)cc1 (stereo not drawn) 1, O=S(=O)(Oc1ccc(Cl)cc1)c1ccccc1 0.964, CC(C)c1nn(C(=O)NC(C)(C)C)c(=O)n1N 0.976, COC(=O)c1ccc(I)cc1S(=O)(=O)[N-]C(=O)Nc1nc(C)nc(OC)n1.[Na+] 1.06, C=O 0.972, O=C1NCC[n+]2ccccc21.[Br-] 0.972, CCCCOCCOCCOCc1cc2c(cc1CCC)OCO2 0.96, Cc1ccc(C)c(O)c1 1, CCNc1nc(N)[nH]c(=O)n1 0.998, O=c1cc(Cl)[nH]nc1-c1ccccc1 1.02, CCNC(=O)[C@@H](C)OC(=O)Nc1ccccc1 1.01, Cc1c(C(=O)c2c[nH]n(C)c2=O)ccc(S(C)(=O)=O)c1C1=NOCC1 1, NC(=S)Nc1cccc2ccccc12 0.945, c1cc2ccc3ccc4ccc5cccc6c(c1)c2c3c4c56 1, CCc1cccc(CC)c1N(COC)C(=O)CS(=O)(=O)[O-].[Na+] 0.876, CN(C)c1ccc(N=NS(=O)(=O)[O-])cc1.[Na+] 0.955, CCc1cc(C(=O)O)cc(CC)c1C1C(=O)N2CCOCCN2C1=O 0.999, FC(F)(F)C(=NOCC1OCCO1)c1ccc(Cl)cc1 0.991, Cc1nn(C)c(OCC(=O)c2ccccc2)c1C(=O)c1ccc(Cl)cc1Cl 0.933, C=CCO/N=C(\CCC)C1=C([O-])CC(C)(C)C(C(=O)OC)C1=O.[Na+] (stereo not drawn) 1.02, COC(=O)C(C)Oc1ccc(Cl)cc1Cl (stereo not drawn) 1.01, COc1cc(OC)nc(NC(=O)NS(=O)(=O)Nc2ccccc2C(=O)C2CC2)n1 0.961, O=C(Nc1ccc(O)cc1-c1ccc(Cl)cc1)c1cccnc1Cl 1.01, S=C([S-])NCCNC(=S)[S-].[Zn+2] 0.978, COC(=O)COc1ccc(Cl)cc1C 1.01, ClC=C(c1ccc(Cl)cc1)c1ccc(Cl)cc1 0.975, CCCOc1nc2ccc(I)cc2c(=O)n1CCC 0.936, C#CCN(C)c1c(C#N)cnn1-c1nn2c(c1Cl)CCCC2 0.933, COC(=O)c1ccccc1S(=O)(=O)NC(=O)Nc1nc(OC(F)F)cc(OC(F)F)n1 0.965

Growth AUC, active:
Oc1c(Cl)cc(Cl)c(Cl)c1Cc1c(O)c(Cl)cc(Cl)c1Cl 0.00403, O.O=C(Nc1ccc(Cl)c(Cl)c1)Nc1cc(Cl)ccc1Oc1ccc(Cl)cc1S(=O)(=O)[O-].[Na+] 0.329

test system: Bacteroides uniformis; experiment: as above; conditions: 20 µM; 24 h
Procedure, shortened: as §1

Growth AUC, active:
Oc1c(Cl)cc(Cl)c(Cl)c1Cc1c(O)c(Cl)cc(Cl)c1Cl 0.0126, O.O=C(Nc1ccc(Cl)c(Cl)c1)Nc1cc(Cl)ccc1Oc1ccc(Cl)cc1S(=O)(=O)[O-].[Na+] 0.00911

Growth AUC, inactive:
S=C([S-])NCCNC(=S)[S-].[Mn+2] 0.991, COc1ccc(Cl)c(Cl)c1Cl 1, CCCCOC(=O)C(C)Oc1ccc(Oc2ccc(C(F)(F)F)cn2)cc1 (stereo not drawn) 0.891, CCCCOCN(C(=O)CS(=O)(=O)[O-])c1c(CC)cccc1CC.[Na+] 1.03, CC(C)OC(=O)N[C@H](C(=O)N[C@H](C)c1nc2ccc(F)cc2s1)C(C)C 0.93, COc1ccc(Oc2ccc(NC(=O)N(C)C)cc2)cc1 0.948, CCCCOCCOC(=O)COc1nc(Cl)c(Cl)cc1Cl 0.928, CCSC(=O)N(CC(C)C)CC(C)C 0.994, C#CC(C)N(C)C(=O)Nc1ccc(Cl)cc1 (stereo not drawn) 0.99, O=S(=O)(Oc1ccc(Cl)cc1)c1ccccc1 0.972, CC(C)c1nn(C(=O)NC(C)(C)C)c(=O)n1N 1, COC(=O)c1ccc(I)cc1S(=O)(=O)[N-]C(=O)Nc1nc(C)nc(OC)n1.[Na+] 0.941, C=O 0.988, O=C1NCC[n+]2ccccc21.[Br-] 1.02, CCCCOCCOCCOCc1cc2c(cc1CCC)OCO2 0.948, Cc1ccc(C)c(O)c1 1.01, CCNc1nc(N)[nH]c(=O)n1 1.02, O=c1cc(Cl)[nH]nc1-c1ccccc1 1.01, CCNC(=O)[C@@H](C)OC(=O)Nc1ccccc1 0.969, Cc1c(C(=O)c2c[nH]n(C)c2=O)ccc(S(C)(=O)=O)c1C1=NOCC1 1.01, NC(=S)Nc1cccc2ccccc12 0.951, c1cc2ccc3ccc4ccc5cccc6c(c1)c2c3c4c56 1, CCc1cccc(CC)c1N(COC)C(=O)CS(=O)(=O)[O-].[Na+] 0.996, CN(C)c1ccc(N=NS(=O)(=O)[O-])cc1.[Na+] 0.98, CCc1cc(C(=O)O)cc(CC)c1C1C(=O)N2CCOCCN2C1=O 1.02, FC(F)(F)C(=NOCC1OCCO1)c1ccc(Cl)cc1 0.941, Cc1nn(C)c(OCC(=O)c2ccccc2)c1C(=O)c1ccc(Cl)cc1Cl 0.852, C=CCO/N=C(\CCC)C1=C([O-])CC(C)(C)C(C(=O)OC)C1=O.[Na+] (stereo not drawn) 1.01, COC(=O)C(C)Oc1ccc(Cl)cc1Cl (stereo not drawn) 1.05, COc1cc(OC)nc(NC(=O)NS(=O)(=O)Nc2ccccc2C(=O)C2CC2)n1 0.915, O=C(Nc1ccc(O)cc1-c1ccc(Cl)cc1)c1cccnc1Cl 1, S=C([S-])NCCNC(=S)[S-].[Zn+2] 1.03, COC(=O)COc1ccc(Cl)cc1C 1.01, ClC=C(c1ccc(Cl)cc1)c1ccc(Cl)cc1 0.996, CCCOc1nc2ccc(I)cc2c(=O)n1CCC 0.95, C#CCN(C)c1c(C#N)cnn1-c1nn2c(c1Cl)CCCC2 0.914, COC(=O)c1ccccc1S(=O)(=O)NC(=O)Nc1nc(OC(F)F)cc(OC(F)F)n1 1.02
